Assay outcomes as filed in PubChem BioAssay.
Pf Dd2 inh: blocks in vitro growth of P. falciparum Dd2; P. falciparum Dd2 growth, SYBR Green, 72 h; Potency, µM (top dose mostly 28.9 µM), for the others: at the top dose activity, negative = inhibition, hits mostly inhibitors; hit rate 4.3% among 120,000; active = well fitted inhibition curve with a large enough effect;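 also: plate controls were DMSO vehicle for no effect and reference drug for full effect; nearly all actives have a fitted effect of over 65% in size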
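Readout: SYBR Green fluorescence, 485 nm excitation, 535 nm emission, after ~16 h lysis at 37C. Before that, Dd2-infected red cells (2.5% hematocrit) grew 72 h with compound, 29 uM top final concentration.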
* hit, by the source's call; i = inactive; [ ] = another dose, or the depositor's remark. Many of the other results were omitted from the sample, so hits are more common in it than they were. Potency is read from the fitted curve at half-maximal effect.

SMILES	Pf Dd2 inh
CN(C)C[C@@H]1CN(Cc2ccncc2)C[C@H]1NC(=O)c1ccc2c(c1)OCO2	17.4%
O=C(NC[C@H]1C[C@@H]2CCN1C[C@@H]2CN1CCN(c2ccccn2)CC1)c1ccc2c(c1)OCO2	i
O=C1CCCCC(CNC(=O)c2n[nH]c(=O)c3ccccc23)N1 (configuration not stated)	-23.8%
CCN(CC)Cc1nc(C2(O)CCN(CC(C)C)CC2)cs1	i
O=C1CSC2(C(=O)N(Cc3cccc(C(F)(F)F)c3)c3ccccc32)N1c1ccc(F)c(F)c1 (configuration not stated)	11.2µM*
Cc1cc(-c2cnc(Nc3ccc(F)cc3)c3c2CCO3)ccn1	i
COc1ccccc1C(=O)N1CCCC(c2nn[nH]n2)C1 (configuration not stated)	29.4%
CCOc1ccc(NC(=O)Cn2c(N3CCc4ccccc4C3)nc(C)cc2=O)cc1	i
COc1ccc(OC)c(CCNC(=O)c2c(C)oc3ncn(C)c(=O)c23)c1	-19.1%
CCn1ncc(CN2CCCN(Cc3ccncc3)C(c3ccccc3)CC(=O)NCC2)c1C (configuration not stated)	-4.2%
COc1ccc(-c2nc3cc(C)ccn3c2NC(=O)c2ccc(F)cc2)cc1	21.1%
Cc1ccc(CSC2=Nc3ccccc3C3=NC(CC(=O)NCc4cccs4)C(=O)N23)c(C)c1 (configuration not stated)	13.3%
CCc1ccc(C(=O)N2CCC(Cc3nc(-c4cnccn4)no3)CC2)cc1	i
O=c1[nH]c(C2CCCN(Cc3ccccc3)C2)nn1-c1ccccc1 (configuration not stated)	-22.1%[44.1 µM]
COCC(=O)Nc1ccc(-c2noc([C@@H]3CCCN3CC(C)C)n2)cn1	11.2µM*
CC(=O)N1Cc2ccccc2CC2(CCN(Cc3cccnc3)C2)C1 (configuration not stated)	-12.0%
COc1ccc(F)cc1S(=O)(=O)N[C@@H]1CN(C)C[C@H]1CN(C)C	i
c1ccc(-c2cnc(Nc3cncnc3)c3c2CCO3)cc1	-12.2%[44.1 µM]
Cc1cccc(C)c1NC(=O)CN1C(=O)NC2(CCCCC2)C1=O	17.7%
CCC(CC)n1c(=O)n(C[C@@H](O)CO)c2cc(C(=O)O)cnc21	-5.0%
Cc1ccc(-c2nccn3cc(C(=O)N4CCN(CC(C)C)CC4)nc23)cc1	i
COc1ccc(-c2nc3c(c(-c4ccccc4)n2)CN(C(=O)c2ccccc2Cl)CC3)cc1	10µM*
CCCC1(CO)CCCN(Cc2cn3ccc(C)cc3n2)C1 (configuration not stated)	10µM*
CCc1noc(-c2nc(-c3ccc(OC)cc3)no2)n1	-5.5%
Cc1cc(OC2CN(Cc3ccc(F)cc3)C2)ccc1F	i
SMILES	Pf Dd2 inh
CN1C[C@@H](NC(=O)c2ccc(F)cc2)C[C@H]1c1nc(-c2ccccc2)no1	11.2µM*
COC[C@@H]1[C@H](C(=O)N2CCN(c3ccccc3F)CC2)CCC(=O)N1C	-9.2%
Cc1cccc(CNC(=O)CCc2conc2-c2ccc(F)cc2)c1	-7.5%
O=C1NC2(CCN(Cc3ccsc3)CC2)COc2ccccc21	3.16µM*
CSc1ccc(C2c3c(-c4ccccc4O)n[nH]c3C(=O)N2Cc2ccncc2)cc1 (configuration not stated)	12.6µM*
N#Cc1ccc(C(=O)NC2CCN(c3cc(-c4cccs4)[nH]n3)C2)cc1 (configuration not stated)	-12.2%
Cc1ncc(CO)c2c1Oc1nc(-c3ccc(F)cc3)nc(SCc3ccc(F)cc3Cl)c1C2	63.8%[0.594 µM]
Cc1ccccc1CNC(=O)c1ccc2c(c1)N(Cc1ccccc1)CCS2	4.5%
CN(C)C[C@@H]1CN(S(C)(=O)=O)C[C@H]1NC(=O)CCc1nc2ccccc2[nH]1	44.7%
COc1ccc(N2CCN(C(=O)c3cn(CC(C)C)c(=O)c4c3c3ccccc3n4C)CC2)cc1	10µM*
COc1cc(SC)ccc1C(=O)N[C@H]1CCN2C(=O)N(c3cccc(C(F)(F)F)c3)C(=O)[C@@H]2C1	i
CSc1ccc(-c2nc(CN(C)Cc3cc(C)no3)c(C)o2)cc1	i
COC(=O)[C@H]1CCCN1C(=O)[C@@H]1[C@@H](NC(=O)NC2CCCCC2)CCN1C(=O)c1cccn1C	-2.8%
O=C(NC1CC1)c1ccc2nnc(-c3ccc(F)cc3)n2c1	9.7%[44.1 µM]
CCOC(=O)c1sc2ccccc2c1S(=O)(=O)Nc1cccc(C(F)(F)F)c1	i
O=C(NCc1ccccc1)c1ccc2nc(CCc3ccccc3)oc2c1	3.5%
Cc1ccc(C)c(C(=O)N2CCC(C3CCN(C)CC3)C2)c1 (configuration not stated)	15.2%
NC(=O)Cc1c[nH]c2ncc(-c3cccc(N4CCOCC4)c3)cc12	-0.2%[44.1 µM]
CNc1ccc(C(=O)N2CCC3(CCCNC3)C2)cc1 (configuration not stated)	-15.4%
CCC1=Nc2cc(C(=O)NCCCOC)ccc2Sc2ccc(Br)cc21	-27.7%
CCOc1ccc2c(c1)c(=O)c(S(=O)(=O)c1ccccc1)cn2CC(=O)Nc1ccccc1OC	11.2µM*
COc1ccc(OC)c(NC(=O)c2c(NCc3ccc(OC)c(OC)c3)sc3c2CCC3)c1	7.94µM*
COc1cncc(Nc2ncc(-c3cccnc3)c3c2OCC3)c1	-12.0%[44.1 µM]
COc1ccc(CN2C(=O)[C@@H]3C[C@@H](O)CN3C3(CN(C4CCOCC4)C3)C2=O)cc1	16.0%[44.1 µM]
COc1ccc(NC(=O)C(c2ccc(C)cc2)N(C)C(=O)/C=C\c2ccc3c(c2)OCO3)cc1 (configuration not stated)	-24.7%
SMILES	Pf Dd2 inh
COCc1c(C(=O)N2C[C@@H](COC)[C@H](c3ccncc3)C2)noc1C	35.6%
CCOc1cc(=O)n2c(c1C(=O)NCc1ccc(F)cc1Cl)CCCC2	19.8%
O=C(c1ccccc1)N1CCC(n2cc(-c3nc(-c4ccccc4)no3)nn2)C1 (configuration not stated)	-0.2%
CN1c2cc(C(=O)Nc3cc(F)cc(F)c3)ccc2C(=O)N2CCCCCC21 (configuration not stated)	4.47µM*
CCOC(=O)c1cnc2c(C(F)(F)F)cccc2c1Nc1cccc(C(=O)OC)c1	2.82µM*
O=C(NCc1cc(F)cc(F)c1)[C@H]1CN(Cc2ccccc2)C[C@H]1C(=O)O	i
O=C1NCCCCCCN(C(=O)Cc2cccc(F)c2)[C@H]2CCC[C@@H]12	-1.2%
CC1(C(=O)N2CCCC2)CCCc2cnc(Nc3ccccc3)nc21 (configuration not stated)	-5.4%[44.1 µM]
COCc1nc(C2CC(NC(=O)c3cc(Cl)cn3C)C2)cc(=O)[nH]1 (configuration not stated)	-19.5%
COCC(=O)N1CCC(N2C[C@H](O)C[C@H]2C(=O)NC2CCCCC2)CC1	5.0%
C[S+](=O)([O-])N1Cc2ccccc2CC2(CCCN(Cc3ccccc3)C2)C1 (configuration not stated)	-12.2%
O=C(Cn1ncc2c3ccccc3n(Cc3cccc(Cl)c3)c2c1=O)NCCCc1ccccc1	-6.1%
COC[C@@H]1CN(S(=O)(=O)c2ccccc2F)C[C@H]1c1nc(C)no1	33.7%
